Bioassay records from PubChem.
In the library only some 4.7% were active in any assay of this set; here they are far more common.
EBI2 antag: EBI2 receptor antagonists, beta-arrestin recruitment, primary screen, cell-based, luminescence, 7a,25-OHC stimulation, uHTS | G-protein coupled receptor 183 (Homo sapiens), P32249 | 7a,25-OHC stimulated | inhibition, % at 5 µM | 360,000 tested, 0.81% active; in the data active = inhibition above about 38%;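 also: enzyme fragment complementation signal reports receptor beta-arrestin coupling in cells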
Target sequence (P32249 whole entry, looked up, the tested form may be a part): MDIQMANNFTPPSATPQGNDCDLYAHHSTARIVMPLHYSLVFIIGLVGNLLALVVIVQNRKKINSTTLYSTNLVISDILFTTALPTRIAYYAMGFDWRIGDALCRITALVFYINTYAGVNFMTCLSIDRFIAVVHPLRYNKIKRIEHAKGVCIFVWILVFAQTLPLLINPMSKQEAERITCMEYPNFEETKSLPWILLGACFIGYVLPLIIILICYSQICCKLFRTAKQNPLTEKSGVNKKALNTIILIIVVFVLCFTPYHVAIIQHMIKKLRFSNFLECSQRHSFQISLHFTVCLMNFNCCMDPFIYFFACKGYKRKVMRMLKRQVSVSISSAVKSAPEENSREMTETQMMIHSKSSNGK
SKKanGAS inh: S. pyogenes SKKanGAS growth inhibitors in kanamycin, primary screen, streptokinase expression inhibitor project, SKKanGAS strain, BacTiter-Glo luminescence; 6 h; inhibition, % at 7.5 µM; 300,000 tested, 1.3% active; AID 1662, 2009;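 active = mean replicate score, as percent of positive control median, at least 50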;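 also: strain carries kanamycin resistance gene driven by streptokinase promoter and grows in 40 µg/ml kanamycin; loss of luminescence reflects streptokinase promoter inhibition or plain growth inhibition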
tim10-1 inh: growth inhibitors of tim10-1 mutant yeast, primary screen, luminescence, uHTS; inhibition, % at 20 µM; 330,000 tested, 2.2% active; AID 463190, 2010; S. cerevisiae tim10-1 ts strain growth, BacTiter-Glo, 24 h;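 active = inhibition of at least 40%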;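 also: mutant grown at 25 °C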
tim23-1 inh: growth inhibitors of tim23-1 mutant yeast, primary screen, luminescence, uHTS | AID 463212, 2010 | S. cerevisiae tim23-1 growth, BacTiter-Glo luminescence, 24 h | 330,000 tested, 1.3% active | inhibition, % at 20 µM;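 active = growth inhibition of the mutant yeast at or above 50%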;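 also: temperature-sensitive mutant grown at 25 °C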
PfHsp90 set2: growth inhibition of PfHsp90-expressing yeast, primary screen, antimalarial PfHsp90 inhibitor project, S. cerevisiae, BacTiter-Glo luminescence, single point, set 2; inhibition, % at 9.4 µM; AID 504621, 2011; 310,000 tested, 0.32% active; BacTiter-Glo ATP, 48 h; yeast lacking PDR1 and PDR3 efflux regulators;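 active = every replicate shows inhibition above about 80%, whatever the replicate mean, limit read from the data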
TIM10 inh: growth inhibitors of isogenic TIM10 control yeast, primary screen, counter-screen for tim10-1 yeast inhibitor project, luminescence, uHTS; S. cerevisiae TIM10 strain growth, BacTiter-Glo luminescence, 24 h; inhibition, % at 10 µM; 330,000 tested, 1.4% active; AID 463195, 2010;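 active = inhibition of 40% or more at the single tested concentration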;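 also: wild-type TIM10 isogenic control strain grown at permissive 25 °C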
Of the large screens only hits and unclear results are named; the others gave an inactive call.

O=C(/C=C/c1ccco1)Nc1ccc2c(c1)OCCO2	none (no result: SKKanGAS inh)
Cc1ccc(NC(=O)c2cccc3c2C(=O)N(C2CCCCC2)C3)c(C)c1	none
Cc1cccc(C(=O)N[C@H](C(=O)OCC(=O)NC(=O)c2cccn2C)C(C)C)c1	none
CCn1c(CSc2nc3ccccc3s2)nnc1SCC(=O)NCC(=O)OC	none
COc1cccc(C(=O)Nc2nnc(-c3ccc(F)cc3)o2)c1	SKKanGAS inh 91
CCCCn1c(N)c(N(CC)C(=O)c2c(C)noc2C)c(=O)[nH]c1=O	none (no result: SKKanGAS inh)
O=C(c1ccc(Cl)cc1)n1c(NCc2ccccc2)n[nH]c1=S	none
N#CC(C#N)=C1C=CC=CN1/C(=C\c1ccco1)C(=O)c1ccccc1	EBI2 antag 77.7 (no result: SKKanGAS inh, tim10-1 inh, tim23-1 inh, TIM10 inh)
CC(C)c1c(C(=O)N/N=C/c2cccc(OCc3ccccc3)c2)nnn1-c1nonc1N	SKKanGAS inh 80.9
NC(N)=NS(=O)(=O)c1ccc(N/C=C\C(=O)c2ccncc2)cc1	none
COc1ccc(/C=N/n2c(SC)nnc(C(C)(C)C)c2=O)cc1	none
Cc1ccc(OCC(=O)O/N=C(\N)c2ccncc2)c(C)c1	none
CCCC(=O)NC(c1ccccc1OC)c1ccc2cccnc2c1O (stereo not drawn)	none
Cc1cc2oc(=O)cc(Cn3ncc(Cl)c(Cl)c3=O)c2cc1Cl	EBI2 antag 50
CCc1cccc(NC(=O)CSc2nc(C)cs2)c1	none (no result: SKKanGAS inh, tim10-1 inh, tim23-1 inh, PfHsp90 set2, TIM10 inh)
CSc1cccc(NC(=O)OC2CCCCCCCCCCC2)c1	SKKanGAS inh 65.9
Cc1cnc(NC(=O)c2cc3c(C)nn(-c4ccccc4)c3s2)s1	SKKanGAS inh 107 (no result: PfHsp90 set2)
CCOC(=O)c1c(NC(=O)c2cccs2)sc(CC)c1-c1cccs1	SKKanGAS inh 59.6
CC1CCCN(S(=O)(=O)c2ccc(S(=O)(=O)N3CCCC3)cc2)C1 (stereo not drawn)	none
Oc1ccc(Nc2nc(-c3ccc4ccccc4c3)cs2)cc1	SKKanGAS inh 53
O=C(CCc1ccccc1)NNC(=S)NC(=O)c1ccc(Cl)cc1	SKKanGAS inh 60.7 (no result: EBI2 antag, PfHsp90 set2)
O=C(Oc1ccc(Cl)c2cccnc12)c1cccnc1	SKKanGAS inh 68, PfHsp90 set2 112
CCC1(C)Cc2ccccc2-c2nc(-c3ccccc3)oc(=O)c21 (stereo not drawn)	SKKanGAS inh 54.1 (no result: PfHsp90 set2)
COc1ccccc1C(=O)NCC(=O)N/N=C/c1cn[nH]c1-c1ccccc1	none
O=C(Nc1ccc(Oc2c(F)c(F)c(F)c(F)c2F)cc1)OC1CCN2Cc3ccccc3N=C12 (stereo not drawn)	EBI2 antag 44.1
O=C(Nc1ccccc1)Nc1cc(Cl)cc(Cl)c1	SKKanGAS inh 84
CC(Cl)C(=O)NNC(=O)CNS(=O)(=O)c1ccccc1 (stereo not drawn)	none
COC(=O)c1ccc(Oc2nc3ccccc3n3c(C)nnc23)cc1	SKKanGAS inh 53
CCC(CC)c1nnc(NC(=O)c2ccc3ccccc3n2)s1	SKKanGAS inh 79.4
N[C@@H](C(=O)N[C@@H]1C(=O)N2C(C(=O)O)=C(Cl)CS[C@H]12)c1ccccc1	SKKanGAS inh 104.7
Cc1[nH]c2ccccc2c1C(c1ccccn1)c1c(C)[nH]c2ccccc12	SKKanGAS inh 71.6
Cc1ccccc1C(=O)NCCCNC(=O)c1ccccc1C	none (no result: PfHsp90 set2)
CSc1cccc(NC(=O)CNC(=O)C2CCCCC2)c1	none
Oc1ccc(Cl)c2cccnc12	PfHsp90 set2 108 (no result: SKKanGAS inh, tim10-1 inh, tim23-1 inh, TIM10 inh)
